Source: PubChem (National Center for Advancing Translational Sciences (NCATS))
D1 PAM: enhances dopamine response at the human D1 receptor. P21728. HEK293 TREx D1 cells, calcium flux, dopamine EC20 potentiation. potentiation, % at 10 µM. actives 0.036% (n = 360,000); in the data active = potentiation above about 30%; note: 0% is about no effect
D1 agonist: agonists of human D1 dopamine receptor; actives 1% (n = 360,000); P21728; activation, % at 2 µM; HEK293 T-REx D1 cells, calcium flux, agonist mode; note: 0% is about no effect
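Inducible HEK293 T-REx D1 cells, force-coupled to calcium signalling, were plated at 4000 cells/well with tetracycline and held overnight at 30 C. After no-wash calcium dye loading, compound-evoked calcium rise over 180 s flagged agonists.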
D1 antagonist: antagonists of human D1 dopamine receptor; activity change, negative = inhibition, % at 10 µM; actives 3.2% (n = 360,000); AID 504652; HEK293 TREx D1 cells, calcium flux, dopamine EC80; stronger effect = lower value; in the data active = activity change below about -30%; note: % is set by controls: 0 for no effect and ±100 for the full control effect
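Cells carrying a force-coupled, tetracycline-inducible human D1 receptor report calcium flux. Each well gets a 10 s baseline, compound with 180 s monitoring, then an EC80 dopamine stimulus with a second 180 s kinetic read.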
TRHR agonist: TRH receptor (human) agonism | P34981 | TRHR cells, calcium flux fluo-8, FDSS agonist mode | activation, % at 2 µM | actives 0.18% (n = 360,000); note: 0% is about no effect
Target sequence (P34981 whole entry, looked up): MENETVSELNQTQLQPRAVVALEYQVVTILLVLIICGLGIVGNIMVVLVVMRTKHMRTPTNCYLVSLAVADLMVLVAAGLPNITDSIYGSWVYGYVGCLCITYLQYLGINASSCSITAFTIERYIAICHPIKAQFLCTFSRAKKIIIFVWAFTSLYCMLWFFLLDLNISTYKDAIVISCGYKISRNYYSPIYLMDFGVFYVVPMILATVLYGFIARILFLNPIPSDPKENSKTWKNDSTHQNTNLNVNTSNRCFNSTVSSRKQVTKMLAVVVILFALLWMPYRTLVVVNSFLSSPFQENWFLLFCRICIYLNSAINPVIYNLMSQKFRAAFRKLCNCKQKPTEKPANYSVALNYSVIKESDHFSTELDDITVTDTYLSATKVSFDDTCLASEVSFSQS
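TRHR-expressing cells, plated overnight in medium with 10% serum, were loaded with fluo-8 calcium dye at room temperature. After a 10 s baseline, library compound was pin-added and calcium release was recorded kinetically (ex 480/em 530) as agonist response.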
TRHR PAM: allosterically enhances the human TRH receptor. P34981. TRHR cells, fluo-8 calcium fluorescence, EC20 TRH enhancement. enhancement, % at 2 µM. actives 0.66% (n = 360,000); in the data active = enhancement above about 30%; note: 0% is about no effect
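Enhancer read-out: after compound pinning and an initial kinetic agonist-mode read, an EC20 of TRH (10 nM final) was injected and fluo-8 calcium signal (Ex 480/Em 530) followed at 1 s/cycle for 100 cycles in TRHR-expressing cells.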
* = called active by the depositor; . = not tested or not shown. Most compounds without a hit are left out; they make up all but 4.6% or so of the library. Cut-off read from the data, not from the text of the source, unless noted: active = activation above about 30%; inactive = the rest.

SMILES | D1 PAM | D1 agonist | D1 antagonist | TRHR agonist | TRHR PAM
CCC(C)NC(=O)Cn1nc(C(F)(F)F)c2c1CCCC2 (stereo not given) | -8.8 | -0.5 | -37.9* | -0.2 | -0.2
CC1CCN(C(=O)CN2c3ccc(C(C)C)cc3-c3ccccc3S2(=O)=O)CC1 | -1.9 | 1.0 | 6.2 | 0.3 | -12.8
O=C(NN1CCCCC1)c1cccc(COc2ccc(Cl)cc2)c1 | -2.7 | 4.7 | -30.7* | 0.6 | 1.5
CC[n+]1c(/C=C/N(C)c2ccccc2)oc2ccc(Cl)cc21 | -12.2 | 1.3 | -11.7 | -0.5 | -7.1
Cc1cc(C)c2c(N)c3cccc(C)c3nc2n1 | 1.6 | 54.4* | 5.3 | 7.1 | 7.0
CCc1ccccc1NC(=O)CN1C(=O)CCSc2ccc(S(=O)(=O)N3CCCC3)cc21 | -1.3 | 0.7 | 5.9 | -0.4 | -4.7
CC1CCN(S(=O)(=O)c2cc(C(=O)Nc3ccc(Br)cc3F)n(C)c2)CC1 | -3.0 | 7.7 | -35.2* | -0.3 | 0.1
NNC(=O)C=C1CCN(c2ncc(C(F)(F)F)cc2Cl)CC1 | 1.6 | 2.0 | 8.2 | 0.4 | 2.1
O=C(c1ccco1)N(Cc1ccc([N+](=O)[O-])cc1)c1ccc(Br)cc1 | -2.3 | -0.5 | 0.2 | 0.1 | 1.1
Cc1ccccc1OCC(=O)Nc1ccc(OCc2cc(=O)n3ccsc3n2)cc1 | -4.2 | 0.0 | 15.6 | -0.1 | 0.8
Cc1ccc(NC(=O)CSc2nc3nc(C)cc(C)c3c(=O)[nH]2)cc1 | -8.5 | 1.7 | -11.9 | 0.0 | 7.3
O=S(=O)(Nc1nc2n(n1)C(c1ccccc1)C=C(c1ccc(Cl)cc1)N2)c1ccccc1 (stereo not given) | -0.3 | 31.6* | -13.7 | 7.9 | 0.2
CC(C)CNC(=S)N1CCC(Cc2ccccc2)CC1 | -2.8 | 1.2 | -35.8* | 0.0 | 10.0
O=C(COc1ccccc1F)NNC(=O)Cc1ccc(S(=O)(=O)N2CCOCC2)s1 | -2.7 | 1.3 | -26.1 | 0.4 | 4.8
O=[N+]([O-])c1c(NCCCO)cc(Sc2ccc(Cl)cc2)c2nonc12 | -4.3 | 2.5 | -40.0* | -0.7 | 1.8
CCOC(=O)c1c(C)[nH]c(C)c1S(=O)(=O)N(C)CC(=O)Nc1ccc(C)c(F)c1 | -4.8 | 1.2 | -15.6 | -0.3 | 0.6
CCOC(=O)c1c(C)[nH]c(C(=O)C(C)Cl)c1C (stereo not given) | -12.9 | 1.0 | -31.7* | -0.4 | -4.2
O=C(NCc1ccc(F)cc1)c1ccc2c(=O)n3c(nc2c1)CCCCC3 | -5.8 | 0.7 | -22.7 | -0.7 | 0.2
Cn1c(=O)c2c(-c3ccccc3Br)n(C(C)(C)C)cc2n(C)c1=O | -0.7 | 1.5 | -28.4 | -2.8 | -0.5
Cc1ccc(Cl)cc1N1CCN(C(=O)Cn2c(-c3cccs3)cc3cc(F)ccc32)CC1 | 2.2 | 2.2 | 13.6 | 0.6 | 7.8
COc1ccc(/C=C(/C(=O)c2ccc(Cl)cc2Cl)n2cncn2)cc1 | -3.5 | 2.4 | 1.7 | 2.3 | -5.0
COc1cc(CNCCc2ccc(F)cc2)ccc1OCc1ccc(Cl)nc1 | -20.6 | 91.9* | -40.0* | 5.8 | 6.2
COc1ccc(OC)c(S(=O)(=O)NCC(c2ccc(N(C)C)cc2)N2CCOCC2)c1 (stereo not given) | -0.2 | -1.3 | -5.7 | -0.2 | -5.9
CCCCOC(=O)CSc1nc2c(cc1C#N)C(=O)CC(C)(C)C2 | 3.0 | 0.7 | -38.6* | -1.1 | -3.6
Oc1ccc(C[C@@H]2CNCCN2CCC23CC4CC(CC(C4)C2)C3)cc1 | 2.5 | 95.5* | 33.7 | 0.1 | 9.4
SMILES | D1 PAM | D1 agonist | D1 antagonist | TRHR agonist | TRHR PAM
O=C(Cn1c(=O)n(-c2ccccc2)c(=O)c2ccc(C(=O)NCc3ccc4c(c3)OCO4)cc21)Nc1ccc(Br)cc1F | -2.7 | 2.4 | 5.9 | 2.3 | 0.4
CC(Sc1ncnc2sc(-c3ccccc3)cc12)C(=O)N1CCNC1=O (stereo not given) | -1.1 | 12.9 | -40.7* | -0.3 | 0.0
Cc1cccc(NC(=O)CCCCCN2C(=O)c3ccccc3C2=O)n1 | -2.9 | 5.0 | -10.5 | -1.3 | -2.2
O=C(NCc1ccncc1)c1nc(-c2ccc(C(F)(F)F)cc2)no1 | -10.2 | 8.4 | -38.5* | -0.5 | -1.5
COC1=C(Nc2ccc(O)cc2)C(=O)c2ccccc2C1=O | -2.5 | 5.3 | -5.9 | -0.4 | -1.6
O=C(N/N=C\c1cccc(OC(=O)c2ccco2)c1)c1ccc2c(c1)OCO2 | -1.6 | 0.5 | -5.3 | 6.1 | 33.5*
CC(C(=O)NC(C)(C)C)N1C(=O)c2cccc3cccc(c23)C1=O (stereo not given) | -4.2 | 1.0 | -71.4* | -0.7 | -22.2
COc1ccc(OCC(=O)Nc2ccc(-c3nc4cc(C)c(C)cc4o3)cc2)cc1 | 0.7 | -0.3 | -30.5* | 1.9 | 1.0
COC(=O)[C@@H](NC(=O)Nc1ccc(OC(F)(F)F)cc1)C(C)C | -9.8 | 11.2 | -41.6* | -0.4 | -2.0
CCN(C(=O)c1cc2cc(Br)cc(OC)c2oc1=O)c1ccccc1 | -2.5 | -1.1 | 1.0 | -1.9 | -4.5
COc1ccc(CC(=O)NNC(=O)CCc2ccccc2)cc1OC | -4.5 | 4.4 | -33.6* | 0.5 | 17.0
O=C(Nc1cc(Cl)ccc1Cl)c1ccc(-c2ccccc2)cc1 | -0.8 | 12.1 | -34.0* | 1.0 | 9.0
CCOc1ccc(C(=O)Nc2cccc(C)n2)cc1 | 0.8 | 0.6 | -6.6 | -0.4 | 40.9*
CCc1ccc(-c2nc(CN3CCCC(C(=O)N4CCN(c5cc(Cl)ccc5C)CC4)C3)c(C)o2)cc1 (stereo not given) | -1.9 | 3.5 | -8.5 | 0.4 | 12.8
Cc1cc2nc(-c3ccc(NC(=O)c4ccccc4F)cc3)oc2cc1C | -1.6 | 0.1 | -7.8 | -0.4 | 1.5
COc1ccc(/C(O)=C/c2nc3ccc(C(=O)NCCc4cccc(C)c4)cc3[nH]c2=O)cc1OC | -2.0 | 71.1* | -3.4 | 22.0 | 4.2
NC(=O)c1ccc(N2CCN(c3ccccc3O)CC2)c([N+](=O)[O-])c1 | -9.3 | 19.2 | -56.2* | -0.5 | 6.3
O=[N+]([O-])c1ccc(N/N=C/c2ccc(O)c(O)c2O)c(S(=O)(=O)N2CCOCC2)c1 | 10.2 | 6.2 | -0.7 | 0.5 | 3.6
CCn1c(SCC(=O)Nc2c(C)cccc2C)nnc1-c1nonc1NC(C)=O | -0.1 | 9.1 | 11.0 | -1.2 | 6.0
Cc1nonc1OCCN1CCN(c2ccc([N+](=O)[O-])cc2)CC1 | -7.4 | 9.7 | -40.1* | 0.1 | 0.1
S=C1NCN(CCc2ccccc2)CN1Cc1ccccc1 | -5.5 | 53.4* | 0.5 | -0.1 | 14.3
CCOc1cc(CNCC(C)C)cc(Cl)c1OCc1ccccc1 | 18.4 | 47.3* | 9.0 | 0.5 | -4.4
CCc1ccc(-n2nc(C)c3c(C)cc(=O)n(CC(=O)N4CCCc5ccccc54)c32)cc1 | -5.5 | 1.9 | -0.8 | 0.3 | 4.5
COc1ccc(S(=O)(=O)N2CCCC(C(=O)Nc3ccc(OC)c(OC)c3)C2)cc1 (stereo not given) | -1.6 | -0.6 | -31.1* | -0.3 | 2.7
COc1ccccc1N1CCN(CC(O)COCCOc2ccc(Br)cc2)CC1 (stereo not given) | -17.6 | 15.6 | -63.0* | 0.4 | -9.8
